D2 ag-1 – D2 dopamine receptor (human) agonism | P14416 | HEK293 T-REx D2 cells, calcium flux agonist mode | activation, % at 2 µM | actives 0.53% (n = 340,000) | AID 485358;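 active = activation over 3 SD above normal in the single-dose calcium agonist read, cut at about 30% in these data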; also: 0% is about no effect
Target sequence (P14416 whole entry, looked up): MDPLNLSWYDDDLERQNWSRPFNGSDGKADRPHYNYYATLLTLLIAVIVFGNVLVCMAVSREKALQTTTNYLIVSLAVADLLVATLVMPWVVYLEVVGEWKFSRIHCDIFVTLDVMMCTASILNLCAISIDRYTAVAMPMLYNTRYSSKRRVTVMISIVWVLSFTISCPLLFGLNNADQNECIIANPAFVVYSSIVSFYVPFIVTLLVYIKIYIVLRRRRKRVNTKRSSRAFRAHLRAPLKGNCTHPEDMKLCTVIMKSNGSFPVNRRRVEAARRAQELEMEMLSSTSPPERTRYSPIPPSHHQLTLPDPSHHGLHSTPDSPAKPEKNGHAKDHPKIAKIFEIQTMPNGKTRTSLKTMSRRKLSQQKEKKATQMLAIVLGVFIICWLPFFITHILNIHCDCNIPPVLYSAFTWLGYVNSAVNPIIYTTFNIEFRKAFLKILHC
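Calcium-flux readout, 1 cycle/sec over 180 s following compound pin transfer, in inducible HEK293 Trex D2 cells (force-coupled); dopamine controls included. Positive calcium responses during this window marked compounds as potential agonists.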
D2 PAM-1 – positive allosteric modulators of human D2 dopamine receptor; actives 0.34% (n = 340,000); potentiation, % at 10 µM; P14416; HEK293 T-REx D2, calcium flux, EC20 dopamine potentiation;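 active = potentiation over 3 SD above the plate norm, cut at about 30% in these data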; also: 0% is about no effect
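Using a no-wash calcium dye in inducible, force-coupled HEK293 Trex cells expressing D2, we tracked fluorescence each second for 180 s after compound, then for 180 s after EC20 dopamine to detect augmented signalling.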
D2 antagonist – antagonists of human D2 dopamine receptor; P14416; HEK293 TREx D2 cells, calcium flux, dopamine EC80; inhibition, % at 10 µM; actives 2% (n = 340,000); in the data active = inhibition above about 30%; inactive = below that, where a call was filed; also: 0% is about no effect
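In this primary screen, negative modulation is detected by tracking calcium flux after an EC80 dopamine challenge in inducible HEK293 T-REx D2 cells preexposed to test compound for 180 s.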
D2 PAM-2 – potentiates the human D2 dopamine receptor allosterically | DiscoveRx D2 beta-arrestin cells, luminescence, 90 min; 100% = 57 uM dopamine signal | actives 0.23% (n = 360,000) | AID 624464 | potentiation, % (concentration not given with the values); in the data active = potentiation above about 50%; inconclusive = mostly about 30% to 49%
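PathHunter D2 cells, attached overnight at 37 deg C, received compound in DMSO plus dopamine at EC20 (50 nM final) for 90 min at 37 deg C. Beta-arrestin recruitment was read as luminescence after 1 h with detection reagent at ambient temperature.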
D2 ag-2 – agonists of human D2 dopamine receptor (beta-arrestin); actives 0.084% (n = 360,000); P14416; activation, % (test concentration not listed); DiscoveRx PathHunter D2 beta-arrestin, luminescence, 90 min; 100% = 57 uM dopamine signal; in the data active = activation above about 40%; inconclusive = between about 15% and that limit
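DiscoveRx PathHunter D2 beta-arrestin cells (2,100/well) attached overnight, then compound-stimulated 90 min at 37 C in HBSS/10 mM HEPES/0.1% Tween-20 buffer; beta-galactosidase complementation read by luminescence after 1 h at ambient temperature. Dopamine 57 uM final (EC100) as control.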
D3 ag – confirmation of human D3 dopamine receptor agonists, beta-arrestin; shares compounds with D2 ag-1; DiscoveRx D3 beta-arrestin cells, luminescence, 90 min; Potency, µM (doses to about 76.9 µM), inactives show top-dose activation, actives largely listed as activators; actives 4% (n = 2,300); AID 720506;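 also: potency is read from the fitted curve at half-maximal effect; 100% = dopamine control response; nearly all actives have a fitted effect of over 70% in size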
D2 ag-3 – counter-screen for D3 agonists: human D2 dopamine receptor agonism; AID 720507; DiscoveRx PathHunter D2 beta-arrestin, luminescence, 90 min; response scale: percent relative to full dopamine signal; shares compounds with D2 ag-1; Potency, µM (series often up to 76.9 µM), for the others: at the top dose activation, actives largely listed as activators; actives 5.9% (n = 2,300); also: potency is read from the fitted curve at half-maximal effect; % of control where 0% means no effect; nearly all actives have a fitted effect of over 70% in size
Active calls of the source: *; u = inconclusive; x = no result given. In the library only some 2.4% were active in any assay of this set; here they are far more common. Unless noted, calls follow the shape of the dose curve; as a rule, active = well fitted activation curve with a large enough effect; inconclusive = small, poorly fitted or top-dose-only effect; inactive = flat fitted curve, though single readings scatter.

SMILES	D2 ag-1	D2 PAM-1	D2 antagonist	D2 PAM-2	D2 ag-2	D3 ag	D2 ag-3
CCNc1cc(N2CCNCC2)ccc1[N+](=O)[O-]	0	-8	35*	x	x	x	x
CCN(CC)C(=O)N[C@H]1C[C@@H]2c3cccc4[nH]cc(c34)C[C@H]2N(C)C1	83*	-28	83*	13	u	u	0.002µM*
CC1(C)CN=C(Nc2ccc(F)c(Cl)c2)S1	1	0	1	-21	-9	x	x
N#Cc1ccccc1Cn1cc(C(=O)c2ccccc2F)c2ccccc21	0	8	-2	-4	-2	x	x
COc1ccccc1N1CCN(Cc2c(F)cccc2Cl)CC1	4	-29	-20	-42	-1	x	x
CN1CSC(=S)N(C)C1	0	7	42*	-2	-6	x	x
CC(C)c1ccc(OCC(=O)N2CCN(CCc3ccncc3)CC2)cc1	1	4	x	x	x	x	x
COc1ccc(-c2nc(CN3C(=O)CN=C(c4ccccc4)c4ccccc43)c(C)o2)cc1	x	-3	x	x	x	x	x
COC(=O)c1ccc(CN2CCN(Cc3ccccc3)CC2)cc1	0	-19	-5	-12	-1	x	x
Nc1c(C(=O)Nc2ccc(F)c(Cl)c2)sc2nc3c(cc12)N1CCC3CC1	0	0	x	x	x	x	x
COC(=O)C1=C(c2ccc(F)cc2OCc2ccccc2)C[C@@H]2CC[C@H]1N2C(=O)NC1CCN(Cc2ccccc2)CC1	0	-19	26	-17	-4	x	x
Clc1ccccc1N1CCN(Cc2ccc3c(c2)OCO3)CC1	71*	-17	60*	0	6	8%	u
CCCN1CCO[C@@H]2c3cc(O)ccc3OC[C@H]21	68*	-13	72*	97*	83*	0.045µM*	0.071µM*
O=C1CN=C(c2ccccc2Cl)c2cc(Cl)ccc2N1Cc1cccc(Cl)c1	1	12	x	x	x	x	x
O=P(CN1CCN(c2ccccc2)CC1)(N1CCCCC1)N1CCCCC1	28	-1	37*	5	9	11%	13%
COC(=O)C1=C(c2ccc(-c3ccccc3)c(F)c2)C[C@@H]2CC[C@H]1N2C(=O)N1CCCCC1	1	-4	-5	-17	-1	-9%	11%
Cc1ccc(S(=O)(=O)N(c2cc(Cl)c(O)c(Cl)c2)P(=O)(OC(C)C)OC(C)C)cc1	0	31*	5	-8	3	x	x
N#C/C=C/C#N	0	5	3	-1	2	-2%	-5%
Oc1cc2c(cc1O)[C@H]1c3ccccc3CN[C@@H]1CC2	84*	-25	92*	x	x	x	x
O=C(CCc1nc(C2=CCN(Cc3cccc(Cl)c3)CC2)no1)Nc1ccccc1F	1	4	x	x	x	x	x
CCN(CC)c1ccc(/C=N/c2sc3c(c2C#N)C2CCN3CC2)c(O)c1	34*	9	17	-35	-8	x	x
COC(=O)C1=C(c2ccc(F)cc2OCc2ccccc2)C[C@@H]2CC[C@H]1N2C(=O)NCc1ccccc1Br	0	-15	-6	-10	-12	-11%	-3%
CCCN1CCCC(C(=O)c2cc(C)c(OC)c(C)c2)C1 (configuration not stated)	1	-27	86*	-13	-2	x	x
N#Cc1cc2c(nc1SCC(=O)Nc1ccc(OC(F)(F)F)cc1)C1CCN2CC1	0	-3	x	x	x	x	x
CCCCN(Cc1ccccc1)C1CCN(CCc2ccccc2)CC1	-1	-21	56*	-11	-5	x	x
SMILES	D2 ag-1	D2 PAM-1	D2 antagonist	D2 PAM-2	D2 ag-2	D3 ag	D2 ag-3
C[C@H](NC(=O)CCC(=O)N1C[C@H]2C[C@H](C1)c1cccc(=O)n1C2)c1ccccc1	0	-6	17	5	2	x	x
Fc1ccc(C(OCCN2CCCC2)c2ccc(F)cc2)cc1	1	-23	13	-41	-5	x	x
Cc1ccccc1N1CCN(Cc2ccc3c(c2)OCO3)CC1	26	-21	83*	-31	2	-7%	6%
CCCCOCCCN1C(C)=CC(=C2C(=O)NC(=S)NC2=O)C=C1C	0	-10	18	-1	-4	-11%	-5%
Fc1ccccc1N1CCN(Cc2ccc3c(c2)OCO3)CC1	78*	-21	88*	11	42*	u	u
Oc1cc2c(cc1CN1CCN(c3ccccc3F)CC1)OCO2	66*	-29	76*	-10	14	-3%	27%
O=C(Nc1ccc2c(c1)OCO2)c1cccn(Cc2cccc([N+](=O)[O-])c2)c1=O	5	-4	x	x	x	x	x
Cc1cccc2sc(NC(=O)c3cccn(Cc4ccccc4)c3=O)nc12	2	9	x	x	x	x	x
Cc1ccc(C2SCC(=O)Nc3c2c(=O)[nH]n3C2CCOC(C)(C)C2)cc1 (configuration not stated)	-1	3	37*	-21	-3	x	x
O=[N+]([O-])c1cccc2c([N+](=O)[O-])cccc12	-1	-4	5	2	2	3%	1%
C[N+](C)(C)CCOC(=O)CBr	0	7	-10	-5	-6	x	x
COC(=O)C1C=C2c3cccc4[nH]cc(c34)CC2N(C)C1 (configuration not stated)	79*	-30	62*	x	x	x	x
CCC(=NCc1ccco1)c1c(O)n(-c2ccccc2C)c(=O)[nH]c1=O	0	-9	-9	-5	-1	-11%	-6%
O=C(C[N+]12CCC(CC1)C(CO)C2)c1ccc([N+](=O)[O-])cc1 (configuration not stated)	1	1	8	2	-3	x	x
CN(C)C1(CNC(=O)Nc2ccc(Cl)c(Cl)c2)CCCCC1	3	-34	54*	-15	-2	x	x
COc1ccccc1N1CCN(Cc2ccc(Br)s2)CC1	61*	-23	85*	-4	1	-8%	8%
Oc1cc2c(cc1CN1CCN(c3ccc(F)cc3)CC1)OCO2	1	-21	58*	-23	-1	x	x
Cc1ccccc1-n1nc(C)c2c1NC(=O)CSC2c1ccccc1C(F)(F)F (configuration not stated)	-1	-1	x	x	x	x	x
Cc1ccc(-n2c(/C=C/c3cccc4ccccc34)nc3ccccc3c2=O)cc1	0	-10	x	x	x	x	x
Nc1c(C(=O)Nc2ccc(Br)cc2F)sc2nc3c(cc12)N1CCC3CC1	-1	-2	x	x	x	x	x
Cc1cc(C)cc(OCC(=O)Nc2ccc(Cl)cc2C(=O)c2ccccc2)c1	-1	-8	x	x	x	x	x
CCCCn1c(NC(=O)c2ccc(Br)o2)c(C(=O)OCC)c2nc3ccccc3nc21	37*	-16	-5	-14	-15	x	x

From PubChem BioAssay
